From PubChem BioAssay AID651711 (Broad Institute, 2012)
“And” between values parts separate entries of the source, which are not always exact repeats. Equal values may be shown once. Out of some 350,000 compounds screened, about 180 (0.051%) were called active.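 How the source made its calls: active means mean replicate inhibition above about 25%, with every replicate also reaching it (limit read from the data, passing the limit was not always enough); inconclusive means only one of those two criteria met; inactive means neither criterion met.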 The list comes from a sample in which actives are over-represented; it also holds similar structures and randomly drawn compounds.

The compounds below were run against Protein disulfide-isomerase A6 (Homo sapiens) (UniProt Q15084) (assay: inhibitors of ERp5-driven insulin aggregation, primary screen, biochemical, turbidity, absorbance 650 nm, single point (AID 651711)). Details: 90 min, at 9.99 µM, active compounds read high.
Sequence of Protein disulfide-isomerase A6 (Homo sapiens) (Q15084 whole entry, looked up): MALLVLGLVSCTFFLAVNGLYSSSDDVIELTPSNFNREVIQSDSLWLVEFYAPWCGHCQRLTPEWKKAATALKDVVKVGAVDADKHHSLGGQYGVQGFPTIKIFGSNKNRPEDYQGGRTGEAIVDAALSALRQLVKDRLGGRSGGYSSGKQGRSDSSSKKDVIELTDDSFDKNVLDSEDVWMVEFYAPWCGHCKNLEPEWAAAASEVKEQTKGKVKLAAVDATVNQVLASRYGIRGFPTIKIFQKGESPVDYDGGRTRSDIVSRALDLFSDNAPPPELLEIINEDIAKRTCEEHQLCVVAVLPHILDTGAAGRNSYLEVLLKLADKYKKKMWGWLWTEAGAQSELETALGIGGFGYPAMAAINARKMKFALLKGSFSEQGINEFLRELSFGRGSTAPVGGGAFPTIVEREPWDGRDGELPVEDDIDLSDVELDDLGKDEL

Which inhibition does the source give for `O=C1[C@@H](c2ccccc2)[C@@H](c2ccccc2)N1c1ccccc1` here?
The inhibition was 3.47% (inactive).

Which inhibition does the source give for `C[C@@H]1CN([C@@H](C)CO)C(=O)c2cccc(NS(=O)(=O)c3ccc(F)cc3)c2O[C@@H]1CN(C)Cc1ccc(C(=O)O)cc1` here?
Its inhibition is 0.602% (inactive).

With `CCC(=O)Nc1ccc2c(c1)OC[C@@H](C)N(Cc1cncnc1)C[C@H](C)[C@@H](OC)CN(C)C2=O` as the compound, how does the inhibition read?
The inhibition was 1.32% (inactive).

With `O=C(c1ccncc1)N1C[C@H]2[C@@H](c3ccccc31)[C@H](CO)N2Cc1ccc(F)cc1` as the compound, how does the inhibition read?
The inhibition was -3.32% (inactive).

`COc1ccc(CN(C)C[C@H]2Oc3c(NC(=O)C4CCCCC4)cccc3C(=O)N([C@@H](C)CO)C[C@H]2C)cc1` was tested. Which inhibition did it give?
Its inhibition is 4.09% (inactive).

`O=C(N[C@@H]1CC[C@@H](CCn2cc(-c3ccccn3)nn2)O[C@@H]1CO)c1ccccc1` was tested. Which inhibition did it give?
Its inhibition is -2.15% (inactive).

For `CC(=O)c1c(C)[nH]c(C(=O)COC(=O)c2cccs2)c1C`, which inhibition is on record?
The inhibition was 14.1% (inactive).

`C[C@@H]1CN([C@@H](C)CO)C(=O)Cc2cc(NC(=O)Cc3cn(C)c4ccccc34)ccc2O[C@H]1CN(C)C(=O)NC1CCCCC1` was tested. Which inhibition did it give?
Its inhibition is 5.6% (inactive).

For `CCNC(=O)C[C@@H]1CC[C@@H]2[C@@H](COc3ccc(NC(C)=O)cc3C(=O)N2C)O1`, which inhibition is on record?
Its inhibition is -7.17% (inactive).

Which inhibition does the source give for `O=C(CC1CC1)N1[C@@H](CO)[C@@H](c2ccccc2)C12CN(S(=O)(=O)c1ccccc1)C2` here?
The inhibition was 7.09% (inactive).

Which inhibition does the source give for `CCCNC(=O)N1[C@@H]2CNC[C@H]1C2c1ccc(-c2cccc(C)c2)cc1` (some centres undefined) here?
The inhibition was 2.37% (inactive) and -1.56% (inactive).

How did the inhibition turn out when `CCCC#Cc1cnc2c(c1)C(=O)N([C@H](C)CO)C[C@@H](C)[C@@H](CN(C)C(=O)C1CCOCC1)O2` was run?
The inhibition was 2.67% (inactive).

Which inhibition does the source give for `C[C@H](CO)N1C[C@H](C)[C@H](CN(C)C)Oc2cc(C#Cc3ccccc3F)ccc2S1(=O)=O` here?
The inhibition was 11.3% (inactive).

For `COc1ccc(S(=O)(=O)Nc2ccc3c(c2)CC(=O)N([C@H](C)CO)C[C@H](C)[C@H](CN(C)C(=O)Nc2ccccc2)O3)cc1`, which inhibition is on record?
Its inhibition is 64.1% (active).

With `CO[C@H]1CN(C)C(=O)c2ccc(NC(=O)C3CCC3)cc2OC[C@@H](C)N(Cc2ccccn2)C[C@H]1C` as the compound, how does the inhibition read?
Its inhibition is -2.1% (inactive).

`COc1ccccc1-c1cnc2c(c1)C(=O)N([C@H](C)CO)C[C@H](C)[C@@H](CN(C)C(=O)CC1CC1)O2` was tested. Which inhibition did it give?
The inhibition was -2.32% (inactive).

How did the inhibition turn out when `COc1ccc2c3c(n(C)c2c1)[C@@H](CO)N(C(=O)CN1CCOCC1)CC31CN(C(=O)CC2CC2)C1` was run?
The inhibition was -0.576% (inactive).

For `Cn1cnc(S(=O)(=O)N2C[C@@H](O)COC[C@H]3O[C@@H](CC(=O)NCc4ccc(F)cc4)CC[C@@H]32)c1`, which inhibition is on record?
Its inhibition is -0.766% (inactive).

`COc1ccc(Br)cc1/C=N/Nc1ccc(S(=O)(=O)Nc2ccccc2C(=O)O)cc1[N+](=O)[O-]` was tested. Which inhibition did it give?
The inhibition was -6.38% (inactive).

How did the inhibition turn out when `CC(=O)Nc1ccc2c(c1)C(=O)N(C)[C@H]1CC[C@@H](CC(=O)NCC3CC3)O[C@H]1CO2` was run?
The inhibition was 39.3% (active).

With `Cc1ccccc1C(=O)N[C@H](C(=O)N1CCC[C@H]1C(=O)NCc1ccccc1)C(C)C` as the compound, how does the inhibition read?
The inhibition was 5.11% (inactive).

Which inhibition does the source give for `COc1ccc2c3c(n(C)c2c1)[C@H](CO)N(Cc1ccc(F)cc1)CC31CCN(C)CC1` here?
Its inhibition is -1.69% (inactive).

`CCOC(=O)c1c(C)[nH]c(C(=O)OCC(=O)c2ccc(OC)cc2OC)c1C` was tested. Which inhibition did it give?
The inhibition was -4.48% (inactive).

Which inhibition does the source give for `C[C@@H]1CN([C@H](C)CO)C(=O)c2cc(NC(=O)CCCN(C)C)ccc2O[C@@H](C)CCCCO[C@@H]1CN(C)Cc1ccncc1` here?
Its inhibition is -3.78% (inactive).

For `O=C(C[C@@H]1CC[C@@H]2[C@H](COC[C@H](O)CN2C(=O)Cc2ccccc2)O1)NC1CCC1`, which inhibition is on record?
The inhibition was 9.77% (inactive).

`O=C(C[C@H]1CC[C@H]2[C@@H](COC[C@@H](O)CN2CC2CCCC2)O1)NCC1CC1` was tested. Which inhibition did it give?
The inhibition was 5.23% (inactive).

With `CCC(=O)N(C)C[C@H]1[C@H](c2ccc(-c3ccccc3F)cc2)[C@@H](CO)N1C(C)=O` as the compound, how does the inhibition read?
The inhibition was -0.23% (inactive).

How did the inhibition turn out when `COc1ccccc1C#Cc1cnc2c(c1)C(=O)N([C@@H](C)CO)C[C@@H](C)[C@@H](CN(C)C(=O)CN(C)C)O2` was run?
The inhibition was -1.98% (inactive).

Which inhibition does the source give for `C[C@H](CO)N1C[C@H](C)[C@@H](CN(C)Cc2ccc(C(=O)O)cc2)Oc2ccc(NS(=O)(=O)c3cn(C)cn3)cc2CC1=O` here?
Its inhibition is -1.33% (inactive).

With `COC(=O)[C@]12C[C@H](CC(=O)NCc3ccccc3)C(=O)N(CCC3=CCCCC3)C1=C[C@H](C(C)(C)C)O[C@@H]2C` as the compound, how does the inhibition read?
The inhibition was 15.6% (inactive).

`C/C=C/c1ccc([C@H]2[C@@H](CO)N(C(=O)C3CC3)[C@@H]2CNC(=O)NC(C)C)cc1` was tested. Which inhibition did it give?
The inhibition was -0.982% (inactive).

Which inhibition does the source give for `C[C@@H]1CN([C@H](C)CO)C(=O)Cc2cc(NC(=O)Cc3cn(C)c4ccccc34)ccc2O[C@@H]1CN(C)Cc1ccc(C(F)(F)F)cc1` here?
The inhibition was -1.92% (inactive).

Which inhibition does the source give for `C[C@@H]1CN([C@H](C)CO)C(=O)Cc2cc(NC(=O)Nc3cccc4ccccc34)ccc2O[C@H]1CN(C)C(=O)Nc1ccc2c(c1)OCO2` here?
Its inhibition is -12.4% (inactive).

`CN(C)C(=O)[C@@H]1[C@@H](CO)[C@@H]2Cn3c(ccc(-c4ccncc4)c3=O)[C@H]1N2C(=O)NC1CCCC1` was tested. Which inhibition did it give?
Its inhibition is -2.64% (inactive).

With `COc1ccc2c3c([nH]c2c1)[C@@H](CO)N(Cc1ccccc1F)CC31CN(C(=O)C2CC2)C1` as the compound, how does the inhibition read?
Its inhibition is 5.63% (inactive).

With `CCS(=O)(=O)N1[C@H](CO)[C@@H](c2ccc(C#CC(C)C)cc2)[C@@H]1C#N` as the compound, how does the inhibition read?
The inhibition was 0.717% (inactive).

How did the inhibition turn out when `C[C@@H]1CCCCO[C@H](CN(C)S(=O)(=O)c2ccc(Cl)cc2)[C@@H](C)CN([C@H](C)CO)C(=O)c2cc(NC(=O)Nc3ccc4c(c3)OCO4)ccc2O1` was run?
Its inhibition is 0.772% (inactive).

`Cc1ccc(S(=O)(=O)NCC[C@@H]2CC[C@H](NC(=O)CC3CC3)[C@H](CO)O2)cc1` was tested. Which inhibition did it give?
The inhibition was -0.231% (inactive).

For `CC(C)NC(=O)Nc1ccc2c(c1)C(=O)N([C@H](C)CO)C[C@@H](C)[C@@H](CN(C)Cc1ccncc1)O2`, which inhibition is on record?
The inhibition was -5.48% (inactive).

`O=C1CN(Cc2ccc(F)cc2)C[C@H]2[C@@H](c3ccc(Br)cc3)[C@H](CO)N12` was tested. Which inhibition did it give?
Its inhibition is 4.49% (inactive).

`CN(C)C(=O)C[C@@H]1C=C[C@H](NC(=O)Nc2cccc(F)c2)[C@H](CO)O1` was tested. Which inhibition did it give?
The inhibition was 0.18% (inactive).

Which inhibition does the source give for `C[C@@H]1CN([C@H](C)CO)C(=O)Cc2cc(NC(=O)Nc3cccc4ccccc34)ccc2O[C@@H]1CN(C)Cc1ccc(C(=O)O)cc1` here?
Its inhibition is 2.16% (inactive).

`C/C=C/c1ccc([C@H]2[C@@H](CO)N(C(=O)NCCC)[C@H]2CN(C)C(C)=O)cc1` was tested. Which inhibition did it give?
The inhibition was 5.18% (inactive).

How did the inhibition turn out when `C[C@H](CO)N1C[C@H](C)[C@H](CN(C)Cc2ccc(Oc3ccccc3)cc2)Oc2c(NC(=O)CCCCCC(=O)Nc3ccccc3N)cccc2C1=O` was run?
The inhibition was 1.76% (inactive).

With `COc1ccc2c3c(n(C)c2c1)[C@@H](CO)NCC31CCN(CC2CCCC2)CC1` as the compound, how does the inhibition read?
The inhibition was 1.66% (inactive).

For `C[C@@H]1CN([C@@H](C)CO)C(=O)Cc2cc(NC(=O)Nc3cccc4ccccc34)ccc2O[C@H]1CN(C)S(=O)(=O)c1ccc(Cl)cc1`, which inhibition is on record?
The inhibition was -3.03% (inactive).

How did the inhibition turn out when `CO[C@H]1CN(C)C(=O)c2cc(NC(=O)C3CCC3)ccc2OC[C@H](C)N(CC2CCCCC2)C[C@@H]1C` was run?
The inhibition was -3.58% (inactive).

With `COc1cccc(C(=O)OCC(=O)c2[nH]c(C)c(C(C)=O)c2C)c1` as the compound, how does the inhibition read?
The inhibition was 27.2% (active).

`CO[C@@H]1CN(C)C(=O)c2ccc(NC(=O)NC(C)C)cc2OC[C@@H](C)N(Cc2ccc(-c3ccccn3)cc2)C[C@H]1C` was tested. Which inhibition did it give?
The inhibition was -3.96% (inactive).

How did the inhibition turn out when `CO[C@@H]1CC[C@@H]2CCOc3c(C#N)cccc3C(=O)N(C)C[C@@H](OC)[C@@H](C)C(=O)N(C)C[C@H]1O2` was run?
The inhibition was 0.649% (inactive).

`COC(=O)CNC(=O)c1ccccc1[N+](=O)[O-]` was tested. Which inhibition did it give?
Its inhibition is -6.79% (inactive).

For `COCC#Cc1ccc([C@@H]2[C@@H](CO)N3C(=O)CN(C(=O)C4CCCC4)C[C@@H]23)cc1`, which inhibition is on record?
Its inhibition is 0.681% (inactive).

With `CC(C)NC(=O)N[C@H]1CC[C@H](CC(=O)N2CCCCC2)O[C@@H]1CO` as the compound, how does the inhibition read?
Its inhibition is 3.34% (inactive).

Which inhibition does the source give for `CO[C@H](CN(C)C(=O)c1ccc2c(c1)OCO2)[C@H](C)CN([C@@H](C)CO)S(=O)(=O)c1ccc(Cl)cc1` here?
Its inhibition is 3% (inactive).

Which inhibition does the source give for `COCC(=O)N[C@@H]1C[C@@H]2O[C@@H](CO)CC[C@@H]2O[C@@H]1CCc1ccc(-c2ccccc2)cc1` here?
The inhibition was -0.551% (inactive).

For `COc1ccc(-c2ccc([C@@H]3[C@@H](C#N)N(C(=O)C4CCCCC4)[C@H]3CO)cc2)cc1`, which inhibition is on record?
The inhibition was -2.17% (inactive).

With `CO[C@@H]1CN(C)C(=O)c2cc(NC(=O)Nc3cccc(F)c3)ccc2OC[C@H](C)N(C)C[C@@H]1C` as the compound, how does the inhibition read?
Its inhibition is 2.15% (inactive).

For `COc1ccc2c3c([nH]c2c1)[C@@H](CO)N(Cc1cc(F)ccc1F)CC31CN(C(=O)C2CCC2)C1`, which inhibition is on record?
The inhibition was 0.016% (inactive).

For `C[C@H](CO)N1C[C@H](C)[C@H](CN(C)C(=O)CCC(F)(F)F)OCCCC[C@H](C)Oc2ccc(NS(=O)(=O)c3ccc(F)cc3)cc2C1=O`, which inhibition is on record?
The inhibition was 6.41% (inactive).

For `C[C@H](CO)N1C[C@H](C)[C@@H](CN(C)CC2CC2)OCCCC[C@H](C)Oc2ccc(NC(=O)Nc3ccccc3)cc2C1=O`, which inhibition is on record?
Its inhibition is 2.55% (inactive).

For `COCC(=O)Nc1ccc2c(c1)C(=O)N(C)[C@@H]1CC[C@@H](CC(=O)NCCCN(C)C)O[C@@H]1CO2`, which inhibition is on record?
The inhibition was -2.7% (inactive).

With `O=C(NC1CCC1)[C@H]1[C@H](CO)[C@H]2Cn3c(ccc(-c4ccccc4)c3=O)[C@@H]1N2Cc1cocn1` as the compound, how does the inhibition read?
The inhibition was -0.224% (inactive).

How did the inhibition turn out when `CN1C(=O)c2cc(NC(=O)C3CCOCC3)ccc2OC[C@H]2O[C@@H](CC(=O)NCC3CCCCC3)CC[C@@H]21` was run?
The inhibition was -1.95% (inactive).

`CC(=O)N1[C@H](CO)[C@H](c2ccccc2)[C@H]1CN(C(=O)c1ccccc1F)C(C)C` was tested. Which inhibition did it give?
The inhibition was -2.13% (inactive).
